Hits are enriched below; roughly 8% of the tested compounds scored in any of these assays.
HT1080NT lethal = kills 2HG-producing HT-1080-NT fibrosarcoma cells | hit rate 1.6% among 360,000 | AID 686970 | Potency, µM (doses to about 46.1 µM), most hits filed as cytotoxic | HT-1080-NT fibrosarcoma viability, CellTiter-Glo ATP luminescence, 48 h;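 further: NT is the 2HG producing partner of a matched IDH1 knockdown line; nearly all actives have a fitted effect of over 55% in size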
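A 48-hour cytotoxicity screen used HT-1080-NT cells plated 2 hours before compound delivery. ATP-based CellTiter-Glo luminescence measured viability, normalized to DMSO and no-cell controls.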
SW480 rereplic = DNA re-replication induction in SW480 cells; SW480 DNA re-replication, Hoechst DNA content imaging, 48 h; Potency, µM (series often up to 46.1 µM), hits mostly activators; hit rate 1.8% among 340,000; further: nearly all actives have a fitted effect of over 55% in size
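Hoechst fluorescence of nuclei (405 nm excitation, 500-530 nm emission) measured by plate-scanning imager after 48 hr compound exposure at 37 C; re-replication scored as increased number of nuclei with elevated intensity.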
MCF10A rerep = DNA re-replication induction in MCF 10a cells. MCF 10A DNA re-replication, Hoechst nuclear intensity, 48 h. Potency, µM (series often up to 46.1 µM), actives largely listed as activators. hit rate 2.9% among 350,000. AID 624296; further: nearly all actives have a fitted effect of over 50% in size
HT1080 IDH1KD tx = toxicity to HT-1080 IDH1 knockdown cells (counter line); AID 686971; Potency, µM (titrated, usually from 46.1 µM), hits mostly cytotoxic; hit rate 2% among 360,000; HT-1080 IDH1 knockdown viability, ATP luminescence, 48 h
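IDH1KD HT-1080 cells, 750/well, RPMI + 5% FBS; compound pinned after 2 h settling; 48 h, 37 °C; CellTiter-Glo luminescence; % activity normalised to DMSO and no-cell wells; curves fitted, classed by r2 and efficacy.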
KB-V1 cytotox = KB-V1 MDR subline cytotoxicity. KB-V1 MDR cells viability, CellTiter-Glo, 72 h. hit rate 3.4% among 400,000. AID 1347076. Potency, µM (titrated, usually from 46.1 µM), hits mostly cytotoxic; further: nearly all actives have a fitted effect of over 60% in size
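In this primary screen, KB-V1 cells overexpressing P-gp are incubated with library compounds (lowest to highest concentration) for 72 h at 37 degrees C before a luminescent ATP viability read.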
KB-3-1 cytotox = KB-3-1 parental cell cytotoxicity | Potency, µM (doses to about 46.1 µM), actives largely listed as cytotoxic | KB-3-1 viability, CellTiter-Glo ATP luminescence, 72 h | AID 1347075 | hit rate 1.4% among 400,000; further: nearly all actives have a fitted effect of over 60% in size
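Parental KB-3-1 adenocarcinoma cells in phenol-red-free DMEM with 10% FBS were pin-treated with compounds at several concentrations, incubated 72 h at 37 °C, and viability read by CellTiter-Glo luminescence; concentration-effect curves were fitted after normalization.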
Hits are given with their value; . = inactive; ? = inconclusive; / = no result given; ! = not confirmed by another sample; [ ] = remark or other dose. The call rests on the fitted dose curve; in most records, active means well fitted curve in the direction sought with a large enough effect; inconclusive means small, poorly fitted or top-dose-only effect, or another doubt; inactive means no such curve, though single readings can be large; an effect the other way counts as inactive or inconclusive.

SMILES	HT1080NT lethal	SW480 rereplic	MCF10A rerep	HT1080 IDH1KD tx	KB-V1 cytotox	KB-3-1 cytotox
CN(C)CCCNC1=CC(=O)OC12CCCCC2	.	.	.	.	.	.
CCC(CC)c1nnc(NC(=O)CCc2ccccc2OC)s1	.	.	.	.	.	.
O=c1[nH]c2ccccc2nc1/C=C/c1ccc(O)cc1	.	18.4µM	8.2µM	.	?	.
CCOC1=C2CN(S(=O)(=O)c3ccccc3)[C@H](c3ccccc3)C[C@H]2n2c(=O)n(-c3ccccc3)c(=O)n2C1	.	/	/	?	.	.
CO[C@@H]1[C@@H](OC2OC(C)C(OC3CC(C)(O)C(OC(=O)CC(C)C)C(C)O3)C(N(C)C)C2O)[C@@H](CC=O)C[C@@H](C)C(=O)/C=C\C2O[C@H]2C[C@@H](C)OC(=O)C[C@H]1OC(C)=O (stereo not given in full)	/	18.8µM	29.9µM	/	.	.
O=C(Nc1ccccc1)C1=C(Nc2ccccc2)CSC1	.	/	/	.	?	.
Cc1cc(C(=O)CSc2nnc(-c3ccco3)o2)c(C)n1C	.	?	.	.	?	.
C[C@@H]1COC(=O)[C@H](Cc2ccc(F)cc2)CC/C=C/C[C@@H](CC(=O)N[C@@H](CO)Cc2ccccc2)C(=O)N1	.	?	.	.	.	.
COc1ccc(/C=N/NC(=O)C(Cc2c[nH]c3ccccc23)NC(=O)OCC(C)C)cc1[N+](=O)[O-] (stereo not given)	.	.	.	.	.	.
CCCCNc1c(-c2ccc(SC(C)CC)c(OC)c2)nc2ccc(Cl)cn12 (stereo not given)	.	21µM	23µM	.	.	.
CCOC(=O)C1(Cc2ccccc2C)CCCN(C(=O)c2ccc(CSC)o2)C1 (stereo not given)	.	.	?	.	.	.
CCOC(=O)CCCCCC(=O)Nc1ccc2c(c1)C(=O)N([C@@H](C)CO)C[C@H](C)[C@H](CN(C)C(=O)NC(C)C)OCCCC[C@H](C)O2	.	/	/	.	.	.
COC(=O)CCS(=O)(=O)c1nc(-c2ccccc2)cc(C(F)(F)F)n1	7.08µM	?	3.66µM	3.55µM	?	.
CCOC(=O)C1=C(CN2CC(C)CC(C)C2)NC(=O)NC1c1ccc2c(c1)OCO2 (stereo not given)	.	?	.	.	18µM	.
Cc1ccc(S(=O)(=O)Nc2ccccc2NS(=O)(=O)c2ccc(C)cc2)cc1	.	/	/	.	20.6µM	?
O=C(CNC(=O)c1ccco1)N=Nc1c(O)n(CCc2ccccc2)c2ccccc12	4.1µM	1.8µM	?	1.8µM	3.7µM	1.3µM
Cc1ccc2c(c1)N(S(=O)(=O)c1cc(-c3onc(C)c3C)ccc1C)CCO2	?	?	.	?	?	23.1µM
COc1ccc(C(=O)/C=C/c2cccs2)c(OC(=O)c2cccc([N+](=O)[O-])c2)c1	.	.	?	.	.	7.31µM
Cc1cc(C)n2c(Nc3c(C)cccc3C)c(-c3ccccn3)nc2n1	?	/	/	18µM	?	?
CCc1ccccc1NC(=O)c1ccc2c(SCC(=O)O)c3c(nc2c1)CCC3	/	/	/	/	.	.
CCN(C(=O)c1ccco1)c1nc(-c2ccc(OC)cc2)cs1	.	.	.	.	.	.
N#C/C(=C\c1cccc(Br)c1)C(=O)N1CCCCC1	23.1µM	?	23.1µM	16.4µM	?	?
CC(O)C1CCC2C3CCC4CC(O)CCC4(C)C3CCC12C (stereo not given)	/	.	.	/	/	/
COCCC(=O)N1CCc2ccc(NC(=O)c3ccc(C(F)(F)F)cc3)cc2C1	?	?	.	.	.	.
COc1ccc(S(=O)(=O)NCc2ccc(C(=O)NCc3ccccc3)cc2)cc1	/	/	/	/	.	.
SMILES	HT1080NT lethal	SW480 rereplic	MCF10A rerep	HT1080 IDH1KD tx	KB-V1 cytotox	KB-3-1 cytotox
CC(C)(C)c1ccc(Cn2c(=N)n(CC(O)c3ccco3)c3ccccc32)cc1 (stereo not given)	23.1µM	?	?	20.6µM	?	?
CC(/C=N/n1c(C2CCCCC2)n[nH]c1=S)=C\c1ccccc1	.	?	21µM	.	.	.
C/C(=N\NC(=O)C1CC1)c1ccc(OC(F)F)cc1	.	.	.	.	13µM	?
COc1cc(C(C)=O)ccc1OCC(=O)NCCCn1nc(C)cc1C	.	.	.	.	?	.
O=S1(=O)CCOC[C@H](CC2CCCCC2)N1Cc1cccc(C(F)(F)F)c1	.	.	.	.	13µM!	?
COC(=O)c1ccccc1NC(=O)c1cc(CN2CCOCC2)on1	/	/	/	/	.	.
O=C(NNC(=S)NC(=O)c1sc2ccccc2c1Cl)c1ccc(Cl)cc1	?	.	?	?	?	.
COc1cc(-c2nc3ccc4ccccc4c3c3c2CCC3)cc(OC)c1OC	?	.	.	?	.	.
Cc1cc(C)cc(NC(=O)[C@H]2O[C@@H]3OC(C)(C)O[C@@H]3[C@H]3OC(C)(C)O[C@H]32)c1	/	/	/	/	.	?
C[C@@H](c1ccccc1)N1C[C@H]2CCCN2c2cc(Br)ccc2S1(=O)=O	?	16µM	7.3µM	?	?	?
Cc1ccc(S(=O)(=O)N2CCOCC2)cc1C(=O)OCC(=O)N1CCc2ccccc2C1	?	.	.	.	12µM	.
O=C(/C=C/c1cccc([N+](=O)[O-])c1)c1cccs1	10.3µM	5.8µM	3.26µM	16.4µM	?	?
COc1cc(C2=NOC(C(=O)NC3CCCCC3)C2)cc(OC)c1OC (stereo not given)	.	.	.	.	9.2µM	.
CCCCn1c(-c2nonc2N)nc2ccccc21	.	?	?	.	?	?
Cc1sc(NC(=O)c2ccco2)c(CN2CCC(C)CC2)c1C	.	.[9.22 µM]	?	.	.	?
Cc1ccc(NC(=O)Cn2nc(C)c([N+](=O)[O-])c2C)cc1C	.	.[1.84 µM]	.	.	.	.
c1ccc(C2=NN(c3ccccc3)C(c3ccco3)C2)cc1 (stereo not given)	.	?	?	.	?	?
COC(=O)/C(=C\c1ccc(O)cc1)c1nc2ccccc2[nH]1	.	2.6µM	16µM	.	.	.
COc1cc(N)ccc1Nc1c2ccccc2nc2ccccc12	?	/	/	23.1µM	.	.
CCCCN1CN(S(=O)(=O)c2ccc(OC)cc2)c2nc3ccccc3nc21	.	.	.	.	.	.
CC1CCCN(C(=O)CSc2cnc3ccccc3n2)C1 (stereo not given)	.	.	?	.	9.2µM	.
Cc1noc(C)c1COc1ccccc1C(=O)NC(C)c1ccc(Cl)cc1 (stereo not given)	.	.	.	.	.	.
Nc1ncnc(N2CCc3ccccc32)c1[N+](=O)[O-]	.	.	.	.	13µM	?
COc1ccc(C2NC(=S)NC(C)=C2C(=O)c2ccccc2)cc1OC (stereo not given)	.	23.1µM	?	.	13µM	?

Compound activity deposited in PubChem BioAssay by National Center for Advancing Translational Sciences (NCATS).
